Platelet DG rel = modulates dense granule release in human platelets; human platelet-rich plasma, SFLLRN dense granule ATP release, luminescence; inhibition, %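 (compounds screened at 7.5 µM in platelet-rich plasma)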; 0.22% of 300,000 active; AID 1663;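 active means mean replicate score, as percent of positive control, at or above 50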
ABCB6 inh 2 = blocks the human ABCB6 transporter; K562-ABCB6 porphyrin accumulation, flow cytometry, 1 h; stronger effect = lower value; AID 602162; fluorescence ratio to DMSO, % at 10 µM; Q9NP58; 0.19% of 360,000 active;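 active means fluorescence ratio to DMSO below 75%, the collection mean minus 3 SD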;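 further: signal is porphyrin accumulated inside mitochondria; 100% equals median channel fluorescence of DMSO control wells; lower ratio means ABCB6 inhibition with less porphyrin fluorescence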
Target sequence (Q9NP58 whole entry, looked up): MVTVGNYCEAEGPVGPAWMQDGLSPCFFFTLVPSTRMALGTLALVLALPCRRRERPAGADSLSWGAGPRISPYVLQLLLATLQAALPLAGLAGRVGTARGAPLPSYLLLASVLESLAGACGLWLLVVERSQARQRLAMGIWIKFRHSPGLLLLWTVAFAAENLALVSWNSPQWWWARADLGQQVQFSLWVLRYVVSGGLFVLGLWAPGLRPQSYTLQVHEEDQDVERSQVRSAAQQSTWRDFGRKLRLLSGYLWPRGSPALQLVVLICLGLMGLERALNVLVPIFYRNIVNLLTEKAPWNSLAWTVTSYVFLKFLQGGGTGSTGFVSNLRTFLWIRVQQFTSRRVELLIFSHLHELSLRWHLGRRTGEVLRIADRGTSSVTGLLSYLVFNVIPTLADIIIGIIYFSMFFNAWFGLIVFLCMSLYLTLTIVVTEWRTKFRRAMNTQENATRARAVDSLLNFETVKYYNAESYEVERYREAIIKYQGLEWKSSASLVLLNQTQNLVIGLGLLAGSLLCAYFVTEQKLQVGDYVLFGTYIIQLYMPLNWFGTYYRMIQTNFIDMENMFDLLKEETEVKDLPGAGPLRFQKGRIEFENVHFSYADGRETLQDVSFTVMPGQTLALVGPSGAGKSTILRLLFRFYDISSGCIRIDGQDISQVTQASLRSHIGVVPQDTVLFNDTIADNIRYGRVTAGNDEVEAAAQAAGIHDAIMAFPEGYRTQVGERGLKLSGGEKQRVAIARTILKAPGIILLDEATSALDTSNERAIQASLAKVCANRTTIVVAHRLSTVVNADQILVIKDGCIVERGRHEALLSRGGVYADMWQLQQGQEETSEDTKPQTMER
SKN-1 inh = C. elegans SKN-1 inhibition; AID 624304; inhibition, % at 21.8 µM; C. elegans VP596 Pgst-4::GFP/RFP ratio, acrylamide-induced, 24 h; 0.49% of 360,000 active;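 active means interference check ratio from 0.5 to 1.5 plus GFP to RFP signal ratio inhibition reaching or exceeding a fixed threshold, cut at about 30% in these data, passing the limit was not always enough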
VLA-4 inh = inhibition in a human VLA-4 binding assay; P13612; VLA-4 expressing cells, ligand binding flow cytometry; inhibition, % (about 7 µM as worked out from the volumes in the protocol); 0.2% of 330,000 active; AID 2557; in the data active means inhibition above about 50%
CR mimetic SO = yeast age-related superoxide inhibition as caloric restriction mimetic. superoxide response (% of plate mean), % at 10 µM. S. cerevisiae aged cells, superoxide DHE fluorescence; stronger effect = lower value. 0.18% of 330,000 active;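 active means superoxide response under a set limit, about three screen SD below normal, cut at about 65% in these data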;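 further: yeast aged for seven days with compound at 30 °C before DHE staining; 100% = average MFI of all compound-treated wells on the plate with controls excluded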
Starred values were filed as active, the others as inactive; · = no result given. Only some compounds are listed: those with a hit (about 1.2% of all), similar ones and a draw of the others.

SMILES	Platelet DG rel	ABCB6 inh 2	SKN-1 inh	VLA-4 inh	CR mimetic SO
COc1cc2sc3cc(NCc4ccc5c(c4)OCO5)ccc3c(=O)c2cc1OC	·	99	11	0	92
c1ccc(Nc2nc(-c3cccs3)cs2)nc1	16	84	72*	15	102
Cc1ccccc1S(=O)Cc1ccc(C(=O)N2CCN(C3CCCCC3)CC2)o1 (stereo unspecified)	·	104	-9	·	·
c1ccc(OCc2cc(-c3ccccc3)no2)cc1	4	100	45*	12	90
O=C1NC[C@H](Cc2ccccc2)N(C[C@@H]2CCCN2C[C@H](Cc2ccc(O)cc2)N2C[C@H](Cc3ccccc3)N(CC3CCCCCC3)C(=O)C2=O)C1=O	·	99	37*	·	·
CCN(c1ccccc1)S(=O)(=O)c1ccc(NC(=O)c2nc(S(C)(=O)=O)ncc2Cl)cc1	6	37*	-2	29	86
Cc1ccc(F)c(S(=O)(=O)NC(=O)C2(C)CCN2C(=O)C2(c3ccc(Cl)cc3)CCC2)c1 (stereo unspecified)	·	97	19	·	·
Cc1c(N2C(=O)/C(=C\c3ccc(N(C)C)cc3)N(C)C2=S)c(=O)n(-c2ccccc2)n1C	·	101	64*	-20	108
CC(=O)c1ccc(NS(=O)(=O)c2ccc([N+](=O)[O-])cc2)cc1	·	91	-10	·	·
CC(C)C[C@H]1CN(CCCC[C@H]2CNC(=O)C(=O)N2Cc2ccccc2)C(=O)C(=O)N1CCc1ccc(O)cc1	·	100	12	·	·
O=C(NC1CCCCC1)C1c2ccccc2OCC(=O)N1Cc1ccc2c(c1)OCO2 (stereo unspecified)	·	97	4	·	·
Cc1ccc(-c2csc(N/N=C/c3ccco3)n2)cc1	4	97	60*	1	107
Cc1ccc(-c2cnc(C(O)c3cc(C)cc(C)c3)[nH]2)cc1 (stereo unspecified)	·	94	10	·	·
CC(C)CC(=O)Nc1cccc(NC(=O)c2ccccc2Cl)c1	92*	99	8	32	98
CNc1ncnc2c1ncn2[C@H]1CN(Cc2ccc3c(c2)OCO3)C[C@@H](CO)O1	·	98	3	·	·
CC(=O)Nc1ccc2c(c1Br)Cc1ccccc1-2	·	96	44*	·	·
Clc1ccc(OCCSc2ncccn2)cc1	1	100	38*	0	67
COC(=O)CN1C(=O)C2(OCCCO2)c2cc(Br)ccc21	-6	103	2	2	85
Cc1csc(-c2nc3ccccc3n2C(C(=O)Nc2c(C)cccc2C)C2CC2)c1 (stereo unspecified)	·	·	-1	·	·
CCOc1ccc2nc(NC(=O)c3ccc(S(=O)(=O)N4CCOCC4)cc3)sc2c1	4	96	35*	2	94
COc1ccc(C2=Nc3ccccc3N(C(=O)c3ccc4ncccc4c3)C2C(=O)NC(C)(C)C)cc1 (stereo unspecified)	·	·	12	·	·
Fc1ccc(-c2cnn3c(-c4cccs4)ccnc23)cc1	0	117	29	·	·
CC(=O)NC(c1cccc(F)c1)c1nc(/C=C/c2ccccc2)cs1 (stereo unspecified)	·	107	28	·	·
CCCCN(C)c1c(C)nc2ccc(C(=O)Nc3cc(-c4ccccc4)ccc3OC)cn12	·	100	9	·	·
Nc1cc(=O)[nH]c(SCC(=O)Nc2ccc(S(=O)(=O)N3CCOCC3)cc2)n1	15	102	35*	-1	82
SMILES	Platelet DG rel	ABCB6 inh 2	SKN-1 inh	VLA-4 inh	CR mimetic SO
CCS(=O)(=O)c1ncc(Cl)c(C(=O)Nc2ccc(S(=O)(=O)N(C)c3ccccc3)cc2)n1	7	39*	-7	-7	108
O=C(NCc1cc(Cl)cc(Cl)c1)c1ccc2sc([C@H]3C[C@H](O)[C@@H](CO)O3)nc2c1	·	94	-3	·	·
CCCCOc1ccc(S(=O)(=O)NC(=O)C2(C)CCN2C(=O)Cc2cccs2)cc1 (stereo unspecified)	·	99	5	·	·
CN(C)c1ccc(CC(=O)N2CCCCC2c2cc(C(=O)Nc3cccc4c3CCCC4)no2)cc1 (stereo unspecified)	·	101	4	·	·
Cc1nc2ccccc2c(=O)n1/N=C/c1ccccc1Cl	4	94	38*	25	95
Cc1ccc(-c2c(C)nn3c(N4CCOCC4)cc(C)nc23)cc1	-8	97	35*	6	106
Brc1ccc2ncnc(Nc3cccc4ccccc34)c2c1	-2	91	19	-21	85
Cc1ccc2nc(-c3ccco3)c(CC(C)(C)C)n2c1	·	110	5	·	·
CC(C)N1C(=O)c2ccccc2NC(=O)C1C(=O)NC1CC1 (stereo unspecified)	·	·	-14	·	·
